Most compounds without a hit are left out; they make up all but 18% or so of the library.
PLK1 PBD block: PLK1 (human) polo-box domain binding inhibition | P53350 | Plk1 PBD binding of FITC phosphopeptide, fluorescence polarization | Potency, µM, for the others: max response, negative = inhibition, usual class: inhibitors | hit rate 2.8% among 360,000; note: series mostly up to about 57 µM; nearly all actives have a fitted effect of over 65% in size
KAT2A inh: blocks human GCN5L2 histone acetyltransferase | hit rate 0.21% among 390,000 | GCN5L2 HAT assay, ThioGlo1 CoA-SH fluorescence | Potency, µM (titrated, usually from 58.9 µM), without a hit: top-dose activity change, negative = inhibition, hits mostly inhibitors | Q92830
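Compounds, pin-transferred from DMSO stocks, meet 20nM GCN5L2 for 15 min before the reaction begins with H3(1-25) peptide (75uM) and acetyl-CoA (70uM). Thiol-reactive ThioGlo1 reports CoA release over 20 min at room temperature.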
VDR inhibitor: blocks the human vitamin D receptor; Potency, µM, without a hit: max response, negative = inhibition, hits mostly inhibitors; VDR-SRC2-3 peptide fluorescence polarization, 2 h; hit rate 0.93% among 400,000
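Measured by FP: displacement of SRC2-3 coactivator peptide from VDR by library compounds, following a two-hour ambient incubation.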
DT40 TDP1 CPT: DT40-hTDP1 cell growth loss with CPT | chicken DT40 Tdp1-/-;hTDP1 cells + 20 nM CPT, ATP luminescence, 48 h | Potency, µM (highest dose often 46.2 µM), for inactives: top-dose activity change, negative = growth inhibition, usual class: inhibitors | hit rate 12% among 420,000; note: nearly all actives have a fitted effect of over 55% in size
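Chicken DT40 Tdp1-/- cells complemented with human TDP1, 400 cells/well, exposed to compounds plus 20 nM camptothecin for at least 48 h at 37 C; viability read as ATP content by CellTiter-Glo luminescence.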
DT40 TDP1 no CPT: qHTS for Inhibitors of human tyrosyl-DNA phosphodiesterase 1 (TDP1): qHTS in cells in absence of CPT; DT40 Tdp1-/- hTDP1 cells, no CPT, ATP luminescence, 48 h; Potency, µM (series often up to 46.2 µM), without a hit: top-dose activity change, negative = growth inhibition, most hits filed as inhibitors; hit rate 15% among 420,000; AID 686978, 2013; note: nearly all actives have a fitted effect of over 55% in size
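No-CPT arm: Tdp1-/-;hTDP1 DT40 cells (400/well) plus compounds, incubated ≥48 hr at 37 °C. Readout CellTiter-Glo luminescence.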
TDP1 block: inhibitors of human tyrosyl-DNA phosphodiesterase TDP1 | hit rate 0.28% among 350,000 | AID 485290 | recombinant TDP1, AlphaScreen DNA substrate cleavage | Potency, µM (titrated, usually from 130 µM), inactives show at the highest dose activity change, negative = inhibition, actives largely listed as inhibitors; note: nearly all actives have a fitted effect of over 40% in size
Target sequence (Q9NUW8 whole entry, looked up): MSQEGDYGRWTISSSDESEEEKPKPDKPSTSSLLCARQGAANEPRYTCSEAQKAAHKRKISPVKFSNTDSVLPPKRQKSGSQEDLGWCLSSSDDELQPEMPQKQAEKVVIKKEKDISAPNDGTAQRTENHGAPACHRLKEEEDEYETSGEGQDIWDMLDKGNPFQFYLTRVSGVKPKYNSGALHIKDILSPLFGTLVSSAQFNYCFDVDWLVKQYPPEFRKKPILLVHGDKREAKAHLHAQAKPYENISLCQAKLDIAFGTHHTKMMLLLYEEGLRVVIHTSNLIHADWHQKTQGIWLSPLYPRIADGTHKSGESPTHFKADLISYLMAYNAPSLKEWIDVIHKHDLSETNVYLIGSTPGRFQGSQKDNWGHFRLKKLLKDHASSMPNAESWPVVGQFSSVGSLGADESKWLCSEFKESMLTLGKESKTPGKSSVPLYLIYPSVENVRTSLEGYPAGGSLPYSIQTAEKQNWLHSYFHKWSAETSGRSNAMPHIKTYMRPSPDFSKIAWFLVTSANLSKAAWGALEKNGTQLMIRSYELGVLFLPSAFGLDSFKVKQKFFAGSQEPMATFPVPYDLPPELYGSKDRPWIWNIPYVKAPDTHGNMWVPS
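E. coli-derived human Tdp1, 1 nM final. Cpd preinc 15 min RT; substrate 15 nM final, 5 min RT; AS bead mix 10 ug/ml final, 10 min RT. Signal loss = tyrosine-FITC cleavage. No-enzyme wells = max signal.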
The depositor's hits bear a star; ? = inconclusive; / = no result given; [ ] = another dose, or the depositor's remark. Calls come from the whole dose curve; as a rule, active = well fitted curve in the direction sought with a large enough effect; inconclusive = small, poorly fitted or top-dose-only effect, or another doubt; inactive = no such curve, though single readings can be large; an effect the other way counts as inactive or inconclusive. % is set by controls: 0 for no effect and ±100 for the full control effect; potency is the fitted concentration of half-maximal effect.

SMILES	PLK1 PBD block	KAT2A inh	VDR inhibitor	DT40 TDP1 CPT	DT40 TDP1 no CPT	TDP1 block
Oc1ccc(Cl)cc1Nc1nc(NCC2CCCO2)c2ccccc2n1 (centres undefined)	/	/	4%	/	/	/
CC(C)CSCC1OC(n2cnc3c(N)nccc32)C(O)C1O (centres undefined)	-7%	/	/	?	21µM*	/
CCC(C)C(NC(=O)C(Cc1ccc(O)cc1)NC(=O)OCc1ccccc1)C(=O)OC (centres undefined)	-5%	/	/	?	?	/
Cc1ccc(/C=C(\C#N)C(=O)Nc2c(C)cccc2C)s1	2%	-1%	11%	?	21µM*	5%
CC1(C(=O)Nc2ccc3c(c2)OCO3)CCN1C(=O)Cc1ccc(-c2ccccc2)cc1 (centres undefined)	0%	/	/	7.3µM*	4.6µM*	/
Cc1ccc(C(=O)CCS(=O)(=O)c2ccc(Br)cc2)cc1	?	?	-26%	5.2µM*	5.2µM*	4%
CCOc1ccc(NCc2cccn2-c2nnc(N3CCC(C(=O)NCCCN4CCCCC4CC)CC3)s2)cc1 (centres undefined)	-2%	-6%	0%	?	?	14%
COc1ccc(C)cc1S(=O)(=O)N(CC(=O)Nc1cccc([N+](=O)[O-])c1)c1ccccc1	-6%	-3%	-22%	15µM*	21µM*	6%
NC(=O)c1cc[n+](CC2=C(C(=O)[O-])N3C(=O)[C@@H](NC(=O)Cc4cccs4)[C@@H]3SC2)cc1	/	-23%[21.4 µM]	16µM*	/	/	16µM*
COc1ccc(OC)c(S(=O)(=O)N(C(C)=O)c2ccc3oc(=O)sc3c2)c1	2%	-18%	-15%	4%	-8%	6%
O=C1c2ccccc2CN1Cc1ccccc1	-2%	-16%	-2%	-2%	-7%	/
Cc1ccc(C)c(C(=O)CN2C3=NCCCN3c3ccccc32)c1	1%	-5%	2%	16µM*	?	4%
Cc1ccc2c(c1)CN(CCNC(=O)c1n[nH]c3c1CCCC3)CC(C)O2 (centres undefined)	/	/	/	?	-13%	/
COc1cccc(/C=N/NC(=O)c2ccccc2)c1OS(=O)(=O)c1ccccc1	-1%	-4%	1%	?	26µM*	3%
Cn1c(SCC2CCCO2)nnc1C1CCN(Cc2ccccc2O)CC1 (centres undefined)	/	/	/	9%[9.04 µM]	-5%	/
C/C(=N/NC(=O)c1cccc(C)c1)c1c(O)cc(C)oc1=O	-10%	-7%	-5%	?	23µM*	5%
COC(=O)CCCCCN1C(=O)NC(C2CC2)C(C(=O)OCc2ccccc2)=C1C (centres undefined)	4%	/	-12%	16µM*	13µM*	/
Cc1ccc(F)cc1-c1cc(C(=O)NCc2cc(C(F)(F)F)cc(C(F)(F)F)c2)[nH]n1	0%	/	/	29µM*	?	/
CC(C(=O)NCc1ccccc1Cl)N1C(=O)c2ccccc2C1=O (centres undefined)	-7%	-2%	10%	-10%	4%	/
COc1ccc(-c2c(-c3ccsc3)oc3c2C(O)CCC3)cn1 (centres undefined)	-4%	/	/	-22%	-21%	/
Cn1c(NC(=O)C[n+]2cc(-c3ccc(Cl)c(Cl)c3)n3c2CCC3)cc(=O)n(C)c1=O	-17%	1%	-23%	-17%	?	0%
COc1ccc(OC)c(N(CC(=O)N2CCN(c3cc(Cl)ccc3C)CC2)S(C)(=O)=O)c1	-19%	-4%	4%	15µM*	?	5%
O=[N+]([O-])c1cccc(-c2ccc(CN3CCCCC3)o2)c1	5%	0%	-6%	6%	-23%	/
Cc1ccc(OCc2cnc(Cl)s2)c(C)c1	-4%	3%	-13%	-20%	-8%	-9%
OC(CN1CCOCC1)c1ccccc1 (centres undefined)	/	/	/	15%	6%	/
SMILES	PLK1 PBD block	KAT2A inh	VDR inhibitor	DT40 TDP1 CPT	DT40 TDP1 no CPT	TDP1 block
CCOC(=O)c1ccccc1NC(=O)Cn1c(=O)n(CCC(=O)N2CCc3ccccc3C2)c(=O)c2ccccc21	/	2%	17%	21µM*	8.2µM*	8%
Cc1noc(C)c1-c1nc(N2CCNCC2)c2ccccc2n1	/	-1%	-1%	?	?	-6%[56.1 µM]
O=C(CSc1nc(=O)[nH]c2c1CCC2)NCc1ccc(Cl)cc1	/	-15%	1%	7%	-7%	3%
CCCCCCOC(=O)c1ccccc1NC(=O)/C=C/C(=O)O	-18%	-19%	?	16µM*	?	-1%
Cc1ccc(-n2ncc3c(NC4CCCCCC4)ncnc32)cc1	/	-4%	10%	13µM*	18µM*	-3%
O=C(c1cnc2n(c1=O)CCS2)N(c1ccccc1)C1CCCCC1	-2%	-8%	-18%	?	?	7%
CC1CC(C)CN(c2oc(-c3ccc(OCc4ccccc4Cl)cc3)nc2C#N)C1 (centres undefined)	/	/	-11%	-11%	?	5%
O=S1(=O)CCOCCCN1Cc1cccc(Cl)c1	/	/	/	-72%	?	/
COc1ccc(S(=O)(=O)N(CC(=O)Nc2cccnc2)c2ccc(C)cc2)cc1OC	/	-7%	-13%	-15%	-22%	0%[12.3 µM]
COc1cccc(NC(=O)Cn2c(=O)n(Cc3ccc(C(=O)NCc4ccc5c(c4)OCO5)cc3)c(=O)c3ccccc32)c1	/	4%	-17%	-8%	-17%	-6%
C=CCn1c(=O)/c(=C/c2ccsc2)s/c1=C(\C#N)C(=O)NCCN1CCOCC1	18%	/	5%	-27%	?	/
COc1cccc(NS(=O)(=O)c2cc(-c3cnc(C4CC4)o3)ccc2C)c1	/	8%	15%	0.92µM*	0.58µM*	4%
O=C(C[n+]1ccc(C(=O)c2ccccc2)cc1)Nc1cccc([N+](=O)[O-])c1	-3%	/	/	21µM*	16µM*	/
CC(=C/C(=O)O)/C=C/c1ccco1	-29%	-10%	-8%	6.5µM*	7.3µM*	-8%
COc1ccc(N(CC(=O)NCCSCc2ccc(C)cc2)S(=O)(=O)c2ccccc2)cc1	-8%	?	7%	?	7.3µM*	4%[56.1 µM]

Source: PubChem BioAssay
